Consider 19 compounds from PubChem BioAssay (Tox21).

Experiment [1] in a line: qHTS assay to identify small molecule agonists of the vitamin D receptor (VDR) signaling pathway - cell viability counter screen (AID 743224). Further: series mostly up to about 63 µM; nearly all actives have a fitted effect of over 50% in size. The procedure, abridged:
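In parallel with the bla FRET readout, cytotoxicity toward VDR-bla cells after 16 h compound exposure was assessed by CellTiter-Glo, with luminescence recorded after a 30 min room-temperature incubation.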
(Quantitative high-throughput screening tests each substance at several concentrations.)

Experiment [2] in a line: qHTS assay to identify small molecule antagonists of the vitamin D receptor (VDR) signaling pathway - cell viability counter screen (AID 743225). Further: nearly all actives have a fitted effect of over 50% in size. In short, it runs like this:
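Parallel cytotoxicity test: VDR-UAS-bla HEK 293T, 3 nM (final) 1-alpha,25-dihydroxyvitamin D3 with test compound, 16 h, 37C. Endpoint is CellTiter-Glo luminescence in the same wells.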

A short description of experiment [3]: qHTS assay to identify small molecule agonists of the NFkB signaling pathway (AID 1159509; active means well fitted curve in the direction sought with a large enough effect in the signal ratio in the repeat runs, not every such curve was filed as active; the % refers to the signal ratio; further: series mostly up to about 61 µM). The procedure, abridged:
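Beta-lactamase reporter assay run in quantitative high-throughput format on an NF-kB-responsive ME-180 line, with 5 hr compound treatment and a FRET-based blue/green fluorescence readout.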

The nature of experiment [4]: qHTS assay to identify small molecule agonists of the NFkB signaling pathway - cell viability counter screen (AID 1159515; calls by dose curve; further: series mostly up to about 61 µM; nearly all actives have a fitted effect of over 55% in size). In short, it runs like this: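 Plate 2,000 NFkB-bla ME-180 cells/well; incubate overnight. Add compounds, 5 hr at 37 C. Add FRET substrate, 1.5 hr RT. Add CellTiter-Glo, 30 min RT; read luminescence.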
Experiment [5] can be described thus: qHTS assay to identify small molecule agonists of the endoplasmic reticulum stress response signaling pathway (AID 1159516; active means well fitted activation curve with a large enough effect in the signal ratio in the repeat runs, not every such curve was filed as active; the % refers to the signal ratio). In short, it runs like this: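 Beta-lactamase expression from the ER stress response element in HeLa reporter cells is quantified with the LiveBLAzer B/G FRET substrate, read at 405 nm excitation after 2 hr at room temperature, following 5 hr compound treatment at 37 C.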

A short description of experiment [6]: qHTS assay to identify small molecule agonists of the endoplasmic reticulum stress response signaling pathway - cell viability counter screen (AID 1159517; calls by dose curve; further: nearly all actives have a fitted effect of over 50% in size; further: potency means the concentration at half of the fitted maximal effect). The procedure, abridged:
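After overnight attachment, ESRE-bla HeLa cells were treated with Tox21 library compounds for 5 hr. CellTiter-Glo luminescence, read 30 min post-addition at room temperature, reported viability.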

Experiment [7] in a line: qHTS assay to identify small molecule antagonists of the retinoid-related orphan receptor gamma (ROR-gamma) signaling pathway - cell viability counter screen (AID 1159520). Further: nearly all actives have a fitted effect of over 50% in size. In short, it runs like this:
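Cytotoxicity was read from cellular ATP (CellTiter-Glo luminescence) after 16 hr at 37 C with 1 uM doxycycline induction. The inducer was added 2 hr after compound transfer to Tet-on ROR gamma CHO cells.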

In experiment [8] the target is Nuclear receptor ROR-gamma (Homo sapiens) (UniProt P51449). Kind of experiment: qHTS assay to identify small molecule antagonists of the retinoid-related orphan receptor gamma (ROR-gamma) signaling pathway (AID 1159521). In short, it runs like this: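 Decreased RORE-driven luciferase luminescence indicates antagonism. Tet-on RORγ CHO cells received compound, then 1 uM final doxycycline 2 h later; signal read after 16 h incubation.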

Experiment [9] can be described thus: qHTS assay to identify small molecule agonists of the AP-1 signaling pathway - cell viability counter screen (AID 1159525; calls by dose curve; further: nearly all actives have a fitted effect of over 55% in size). The procedure, abridged: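 Intracellular ATP by Cell Titer Glo luminescence (30 min, RT) in the same ME-180 AP-1-bla wells after the 5 h compound exposure at 37 °C. Normalised to tetra n-octyl ammonium bromide and DMSO controls.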
Experiment [10] is described as follows: qHTS assay to identify small molecule agonists of the AP-1 signaling pathway (AID 1159526; calls by dose curve).
Experiment [11] concerns the target Retinoic acid receptor RXR-alpha (Homo sapiens) (UniProt P19793). Kind of experiment: qHTS assay to identify small molecule agonists of the RXR signaling pathway (AID 1159527; calls by dose curve; further: nearly all actives have a fitted effect of over 35% in size). In short, it runs like this:
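16 hr incubation of compound-treated RXR-alpha-UAS-bla HEK 293T cells (2% charcoal-stripped FBS, 37 C) preceded a 2 hr room-temperature LiveBLAzer FRET substrate step and blue/green fluorescence measurement.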

A short description of experiment [12]: qHTS assay to identify small molecule agonists of the RXR signaling pathway - cell viability counter screen (AID 1159529). In short, it runs like this: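 In this parallel viability measure, GeneBLAzer RXR-alpha HEK 293T cells (2% charcoal-stripped FBS) were given a 5 hr preincubation, treated with compounds 16 hr at 37 C, and read by CellTiter-Glo luminescence.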

The nature of experiment [13]: qHTS assay to identify small molecule antagonists of the retinoid acid receptor (RAR) signaling pathway - cell viability counter screen (AID 1159551). Further: nearly all actives have a fitted effect of over 35% in size. The procedure, abridged: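 Viability of C3RL4 cells is quantified from ATP by luminescence after 6 h treatment at 37 C with compounds and 1 uM retinol.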
Experiment [14] in a line: qHTS assay to identify small molecule antagonists of the retinoic acid receptor (RAR) signaling pathway (AID 1159552; further: nearly all actives have a fitted effect of over 50% in size). In short, it runs like this: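 C3RL4 RARE-luc cells, overnight plating; retinol 1 uM final added right after compound; 6 hr 37 C; luciferase read at 30 min RT.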
The nature of experiment [15]: qHTS assay to identify small molecule agonists of the retinoic acid receptor (RAR) signaling pathway (AID 1159553). In short, it runs like this:
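Compounds dissolved in DMSO were pinned onto C3RL4 cells seeded the previous day, and plates were held 6 hr at 37 C. RARE-driven luciferase output was then read by luminescence.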

Values joined by “and” are separate entries in the source; they are usually repeats but may differ in a detail not shown here. Equal entries are not always repeated. Results filed as inconclusive are left out. The source holds several records for some structures; these can differ, active in one and inactive in another. Active and inactive are the calls of the source. Unless noted, the call rests on the fitted dose curve; in most records, active means well fitted curve in the direction sought with a large enough effect in the repeat runs; inconclusive means weak or mixed curves; inactive means no such curve, though single readings can be large; an effect the other way counts as inactive or inconclusive.

Chain of Retinoic acid receptor RXR-alpha (Homo sapiens) (P19793 whole entry, looked up): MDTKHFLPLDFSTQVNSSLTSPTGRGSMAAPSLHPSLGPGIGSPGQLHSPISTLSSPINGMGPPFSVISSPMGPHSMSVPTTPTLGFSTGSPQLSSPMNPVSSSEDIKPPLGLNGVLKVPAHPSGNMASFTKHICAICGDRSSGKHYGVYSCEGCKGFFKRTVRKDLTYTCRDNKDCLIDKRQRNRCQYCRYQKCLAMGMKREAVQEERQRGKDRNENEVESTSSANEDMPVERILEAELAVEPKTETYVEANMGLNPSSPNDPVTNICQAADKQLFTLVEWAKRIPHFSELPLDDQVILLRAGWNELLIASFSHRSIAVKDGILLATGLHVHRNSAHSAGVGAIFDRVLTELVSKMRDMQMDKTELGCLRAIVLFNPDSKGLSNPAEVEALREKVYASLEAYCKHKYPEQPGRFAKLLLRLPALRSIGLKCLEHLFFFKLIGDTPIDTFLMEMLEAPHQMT

Consider `C=CC(=O)OCCC(=O)O`, for which the call in experiment [1], in [2], in experiment [3], in experiment [4], in experiment [5] and in experiment [7] was inactive. Further, the compound was called inactive in experiment [9], in experiment [12], in experiment [13] and in [14]. The Potency entry in experiment [6], in experiment [8], in experiment [10], in experiment [11] and in experiment [15] was “inactive” each time.
Regarding `CC(=O)Oc1ccc(C)cc1`, the compound was classed as inactive in experiment [1], in experiment [2], in [3], in [4], in experiment [5] and in experiment [7]. Further, the compound was called inactive in experiment [9], in [12], in experiment [13] and in [14]. The Potency entry in experiment [6], in experiment [8], in experiment [10], in experiment [11] and in experiment [15] was “inactive” in each case.
With `NC(=S)NNC(N)=S`, the outcome in [1], in experiment [2], in [3], in experiment [4], in experiment [5] and in experiment [7] was inactive. The compound was classed as inactive in experiment [9], in experiment [12], in [13] and in experiment [14]. Also, the Potency entry in experiment [6], in experiment [8], in [10], in [11] and in experiment [15] was “inactive” throughout.
Take `O=S(=O)(O)c1ccc(N=Nc2c(O)ccc3cc(S(=O)(=O)O)ccc23)cc1`: the compound was classed as inactive in experiment [1], in experiment [2], in experiment [3], in [4], in experiment [5] and in experiment [7]. Moreover, the outcome in experiment [9], in experiment [12], in experiment [13] and in experiment [14] was inactive. Also, the Potency entry in [6], in experiment [8], in [10], in experiment [11] and in experiment [15] was “inactive” throughout.
Consider `CCCCCCCCCCCCCCCCO`, for which the compound was called inactive in experiment [1], in experiment [2], in experiment [3], in experiment [4], in experiment [5] and in experiment [7]. In addition, the compound was called inactive in experiment [9], in [12], in experiment [13] and in experiment [14]. Besides, the Potency result in [6], in experiment [8], in [10], in experiment [11] and in [15] was “inactive” in each case.
For the compound `CCNC(=S)NCC`, the call in experiment [1], in [2], in [3], in experiment [4], in experiment [5] and in [7] was inactive. Moreover, the outcome in experiment [9], in [12] and in experiment [13] was inactive. Besides, the Potency entry in experiment [6], in experiment [8], in experiment [10] and in experiment [11] was “inactive” each time.
As to `CN(C)c1ccc(Cc2ccc(N(C)C)cc2)cc1`, the compound was classed as inactive in experiment [1], in experiment [2], in experiment [3], in experiment [4], in experiment [5] and in [7]. Moreover, the compound was classed as inactive in experiment [9], in experiment [12], in experiment [13] and in [14]. Moreover, the Potency result in [6], in experiment [8], in experiment [10], in experiment [11] and in experiment [15] was “inactive” in each case.
Consider `O=C(O)c1ccc(C(=O)O)c(C(=O)O)c1`, for which the result in experiment [1], in experiment [2], in experiment [3], in experiment [4], in experiment [5] and in experiment [7] was inactive. Besides, the compound was classed as inactive in experiment [9], in [12], in experiment [13] and in [14]. The Potency result in experiment [6], in experiment [8], in experiment [10], in experiment [11] and in experiment [15] was “inactive” in each case.
As for `Clc1ccccn1`, the result in [1], in [2], in [3], in experiment [4], in [5] and in experiment [7] was inactive. The call in [9], in [12], in experiment [13] and in [14] was inactive. The Potency result in experiment [6], in experiment [8], in experiment [10], in experiment [11] and in experiment [15] was “inactive” throughout.
As to `CC1(C)NC(=O)NC1=O`, the compound was called inactive in [1], in experiment [2], in experiment [3], in experiment [4], in experiment [5] and in experiment [7]. Besides, the result in experiment [9], in [12] and in experiment [14] was inactive. Also, the Potency entry in [6], in experiment [8], in [10], in experiment [11] and in experiment [15] was “inactive” each time.
Take `O=[N+]([O-])c1ccc2nc[nH]c2c1`: the outcome in experiment [1], in experiment [2], in experiment [3], in experiment [4], in experiment [5] and in [7] was inactive. The outcome in experiment [9], in experiment [12] and in experiment [13] was inactive. For the same compound, the Potency entry in experiment [6], in experiment [8], in [10] and in [11] was “inactive” each time.
On to `OCc1cccc(Oc2ccccc2)c1`, for which the compound was called inactive in experiment [1], in experiment [2], in experiment [3], in experiment [4], in [5] and in [7]. Besides, the result in [9], in experiment [12], in experiment [13] and in experiment [14] was inactive. For the same compound, the Potency result in [6], in experiment [8], in experiment [10], in [11] and in experiment [15] was “inactive” each time.
Turning to `CCCOC(=O)c1ccccc1`, the result in experiment [1], in experiment [2], in [3], in experiment [4], in experiment [5] and in [7] was inactive. Also, the compound was called inactive in experiment [9], in [12] and in experiment [13]. The Potency result in [6], in [8], in experiment [10] and in experiment [11] was “inactive” each time.
On to `CNC(=S)N(C)C`, for which the outcome in [1], in experiment [2], in experiment [3], in [4], in experiment [5] and in experiment [7] was inactive. Besides, the compound was called inactive in experiment [9], in experiment [12], in experiment [13] and in experiment [14]. Besides, the Potency result in [6], in [8], in experiment [10], in experiment [11] and in experiment [15] was “inactive” throughout.
On to `NCCCCCCN`, for which the compound was classed as inactive in [1], in [2], in experiment [3], in experiment [4], in [5] and in [7]. Besides, the outcome in [9], in experiment [12], in experiment [13] and in experiment [14] was inactive. Further, the Potency entry in experiment [6], in experiment [8], in experiment [10], in experiment [11] and in experiment [15] was “inactive” throughout.
As to `CCCCCCCCCCN`, the result in experiment [1], in experiment [2], in experiment [3], in experiment [4], in [5] and in [7] was inactive. Also, the call in experiment [9], in experiment [12] and in [14] was inactive. Besides, in experiment [6], the Potency entry is “inactive and 21.9 µM (active)”. For the same compound, the Potency result in experiment [8], in experiment [10], in experiment [11] and in experiment [15] was “inactive” throughout.
For the compound `CC(=O)OCc1ccco1`, the compound was classed as inactive in [1], in [2], in experiment [3], in experiment [4], in experiment [5] and in [7]. Further, the compound was called inactive in experiment [9], in experiment [12], in experiment [13] and in [14]. For the same compound, the Potency result in experiment [6], in experiment [8], in experiment [10], in [11] and in [15] was “inactive” throughout.
As for `COCCOC(=O)c1ccccc1C(=O)OCCOC`, the outcome in experiment [1], in experiment [2], in experiment [3], in experiment [4], in experiment [5] and in [7] was inactive. In addition, the compound was called inactive in experiment [9], in experiment [12], in experiment [13] and in experiment [14]. Moreover, the Potency entry in experiment [6], in [8], in [10], in [11] and in experiment [15] was “inactive” in each case.
With `COc1ccc(OC)cc1`, the compound was classed as inactive in [1], in experiment [2], in [3], in [4], in experiment [5] and in experiment [7]. Further, the compound was called inactive in [9], in experiment [12] and in experiment [13]. The Potency result in experiment [6], in [8], in [10] and in experiment [11] was “inactive” in each case.
